Rows were chosen to be rich in hits. Some 3.7% of all compounds tested hit in one or more screens of this group.
MazF activator: MazEF (E. coli) toxin RNase activation | P0AE70 | hit rate 0.32% among 350,000 | activation, % at 20 µM | FAM/BHQ RNA-DNA oligo cleavage fluorescence, 5 h; in the data active means activation above about 50%
BoNT F protease: blocks Botulinum neurotoxin F light chain protease; hit rate 0.22% among 360,000; inhibition, % at 10 µM; Multiplex microsphere protease cleavage assay, flow cytometry; in the data active means inhibition above about 35%, passing the limit was not always enough; inconclusive means no clear call, values can overlap the other calls
BoNT A protease: BoNT A light chain protease inhibition; multiplex microsphere protease substrate cleavage, flow cytometry; inhibition, % at 10 µM; hit rate 0.17% among 360,000; AID 588499
Bead autofluor: compound fluorescence in toxin protease inhibitor counterscreen. fluorescence intensity (test concentration not listed). hit rate 3.1% among 360,000. AID 624483. compound autofluorescence counterscreen, microsphere flow cytometry; hits give high values; in the data active means fluorescence intensity above about 16000; inconclusive means no clear call, values can overlap the other calls
Anthrax LF prot: anthrax lethal factor protease inhibition. P15917. multiplex microsphere protease cleavage assay, LF. inhibition, % at 10 µM. hit rate 0.12% among 360,000. AID 588501
BoNTA LC inh 1: inhibitors of Botulinum neurotoxin A light chain protease; inhibition, % at 10 µM; AID 602139; hit rate 3% among 720; shares compounds with BoNT F protease; multiplex microsphere protease assay, flow cytometry; in the data active means inhibition above about 32%
BoNT-F LC CP1: blocks botulinum neurotoxin F light chain protease | shares compounds with BoNT F protease | multiplex microsphere protease cleavage assay, flow cytometry | inhibition, % at 10 µM | 720 tested, under 10 active; call rule not given here
Anthrax LF CP1: blocks anthrax lethal factor protease | shares compounds with BoNT F protease | multiplex microsphere protease cleavage assay, LF | inhibition, % at 10 µM | 720 tested, under 10 active; call rule not given here
Each line names hits and unclear results; the compound was inactive in the other large screens (follow-up assays come after a bar, where shown). Unless noted, no stated cut-off is given here; in the data, active means inhibition above about 30%; inconclusive means no clear call, values can overlap the other calls; inactive means below that.

O=C(Nc1ccc(F)cc1)Nc1cccc(Br)c1	BoNT F protease inconclusive, Anthrax LF prot 32 | BoNTA LC inh 1 inactive | BoNT-F LC CP1 inactive | Anthrax LF CP1 inactive
NS(=O)(=O)c1ccc(NCc2c(F)cccc2Cl)cc1	BoNT F protease 46, BoNT A protease 38 | BoNTA LC inh 1 inactive | BoNT-F LC CP1 inactive | Anthrax LF CP1 inactive
CCOc1ccc(N2C(=O)Cc3ccccc3C2=O)cc1	none
C/C(=N\NC(=O)CNC(=O)c1ccccc1F)c1ccco1	none
NC(=O)NCCN1CCN(c2ncc(C(F)(F)F)cc2Cl)CC1	none
Cc1cc(C)c(NC(=O)C2CCCO2)c(C)c1NC(=O)C1CCCO1 (stereo not given)	BoNT F protease 38 | BoNTA LC inh 1 inactive | BoNT-F LC CP1 inactive | Anthrax LF CP1 inactive
O=C(Nc1ccccc1Cl)c1cnccn1	none
CCn1c(C)c(C(C)=O)c(N2CCN(c3ccccc3)CC2)nc1=S	BoNT A protease 46 | BoNTA LC inh 1 inactive | BoNT-F LC CP1 inactive | Anthrax LF CP1 inactive
COc1cc(C(=O)N(C)CCOc2ccc(C)cc2)ccc1OC1CCN(C(C)=O)CC1	BoNT F protease inconclusive, Anthrax LF prot 30 | BoNTA LC inh 1 inactive | BoNT-F LC CP1 inactive | Anthrax LF CP1 inactive
CCCNC(=O)c1c[nH]c2ccc(S(=O)(=O)N(C)c3ccc(OCC)cc3)cc2c1=O	none (no result: BoNT F protease, BoNT A protease, Bead autofluor, Anthrax LF prot)
C=CCc1ccc(OCCOc2cccc3ccc(C)nc23)c(OC)c1	BoNT F protease 53, BoNT A protease 46 | BoNTA LC inh 1 inactive | BoNT-F LC CP1 inactive | Anthrax LF CP1 inactive
CC1CCN(C(=O)c2ncn(Cc3ccccc3)c2C(=O)N2CCC(C)CC2)CC1	none
O=[N+]([O-])c1ccc(N(c2ccccc2)c2ccccc2)cc1	BoNT A protease 58, Bead autofluor 21531, Anthrax LF prot 47 | BoNTA LC inh 1 inactive | BoNT-F LC CP1 inactive | Anthrax LF CP1 inactive
Cc1nc(-c2ccccc2)sc1-c1n[nH]c(=S)n1C	BoNT F protease 54, BoNT A protease 30, Bead autofluor inconclusive | BoNTA LC inh 1 inactive | BoNT-F LC CP1 inactive | Anthrax LF CP1 inactive
COCc1cc(C)nc(Nc2ccccc2OC)c1C#N	Anthrax LF prot 32 | BoNTA LC inh 1 inactive | BoNT-F LC CP1 inactive | Anthrax LF CP1 inactive
Cc1ccc2c(n1)sc1c(-c3ccc(Br)cc3)c(C#N)c(N)nc12	BoNT A protease 44, Bead autofluor inconclusive | BoNTA LC inh 1 inactive | BoNT-F LC CP1 inactive | Anthrax LF CP1 inactive
O=C1CNC(=S)N1c1nc2ccccc2s1	BoNT F protease inconclusive, Anthrax LF prot 32 | BoNTA LC inh 1 inactive | BoNT-F LC CP1 inactive | Anthrax LF CP1 inactive
Cc1[nH]n(C)c(=O)c1C(=O)c1c(-c2ccccc2Cl)noc1C	none
CN(CC(=O)NCCc1ccc(S(N)(=O)=O)cc1)Cc1c(F)cccc1Cl	BoNT F protease 40 | BoNTA LC inh 1 inactive | BoNT-F LC CP1 inactive | Anthrax LF CP1 inactive
OC1CN=C2CCCc3c2n(c2ccc(Cl)cc32)C1 (stereo not given)	BoNT A protease 54, Anthrax LF prot 42 | BoNTA LC inh 1 inactive | BoNT-F LC CP1 inactive | Anthrax LF CP1 inactive
COc1ccc(-n2c(C)nc(N)c2C(=O)c2ccccc2)cc1	BoNT F protease inconclusive, Anthrax LF prot 56 | BoNTA LC inh 1 inactive | BoNT-F LC CP1 inactive | Anthrax LF CP1 inactive
CCOC(=O)C1=C(COC(=O)/C=C/c2ccco2)NC(=O)NC1C (stereo not given)	none
Nc1cc(S(=O)(=O)N2CCOCC2)ccc1N1CCOCC1	none
COc1ccccc1N/N=C(\C#N)C(=N)N1CCOCC1	none
O=C(Nc1ccc(O)cc1C(=O)O)c1ccc2c(c1)C(=O)N(Cc1ccco1)C2=O	BoNT F protease 35 | BoNTA LC inh 1 inactive | BoNT-F LC CP1 inactive | Anthrax LF CP1 inactive
CCC(C)NC(=O)c1c(N)n(Cc2ccc3c(c2)OCO3)c2nc3ccccc3nc12 (stereo not given)	BoNT A protease 30 | BoNTA LC inh 1 inactive | BoNT-F LC CP1 inactive | Anthrax LF CP1 inactive
Cc1ccc(-n2cc3c(-c4cccc(Br)c4)nnc(C)c3n2)cc1	BoNT F protease 63, BoNT A protease inconclusive, Bead autofluor 38801, Anthrax LF prot inconclusive | BoNTA LC inh 1 inactive | BoNT-F LC CP1 inactive | Anthrax LF CP1 inactive
COc1cc(C(=O)Nc2nc3ccc(S(C)(=O)=O)cc3s2)cc(OC)c1C	Bead autofluor inconclusive
O=C(NCc1ccco1)c1ccc(S(=O)(=O)c2cccc(S(=O)(=O)N3CCOCC3)c2)cc1	BoNT F protease 38 | BoNTA LC inh 1 inactive | BoNT-F LC CP1 inactive | Anthrax LF CP1 inactive
S=C(NCc1ccc(Cl)cc1)NCc1ccco1	none
COc1ccc(CC(=O)Nc2nnc(C(C)(C)C)s2)cc1OC	none
CNC(=S)N1N=C(c2cccs2)CC1c1ccc(F)cc1 (stereo not given)	BoNT F protease 50 | BoNTA LC inh 1 inactive | BoNT-F LC CP1 inactive | Anthrax LF CP1 inactive
Cc1ccc(C(CC(=O)N2CCNCC2)c2ccccc2)c(O)c1C (stereo not given)	none
Clc1ccc(-c2nc(N3CCCCC3)nc3ccccc23)cc1	BoNT F protease 59, BoNT A protease 32 | BoNTA LC inh 1 inactive | BoNT-F LC CP1 inactive | Anthrax LF CP1 inactive
Cc1cc(C)c2[nH]c(=O)c(C(c3nnnn3C(C)(C)C)N(Cc3ccco3)CC3CCCO3)cc2c1 (stereo not given)	Bead autofluor 20853 | BoNTA LC inh 1 inactive | BoNT-F LC CP1 inactive | Anthrax LF CP1 inactive
Cc1ccc(NC(=O)CNc2cccc(C)c2C)c(C)c1	none
Cc1ccc2cccc(OCc3ccc(Br)cc3)c2n1	BoNT F protease 39 | BoNTA LC inh 1 inactive | BoNT-F LC CP1 inactive | Anthrax LF CP1 inactive
COc1cccc(NC(=O)Nc2ccccc2SC)c1	none
CCCCC(=O)C1CCN(Cc2ccccc2)CC1	none | BoNTA LC inh 1 inactive | BoNT-F LC CP1 inactive | Anthrax LF CP1 inactive
COc1ccc(C)cc1NC(=O)COC(=O)CCC(=O)c1cccs1	none
CN(c1cccc(NC(=O)Nc2cccc(Cl)c2)c1)S(C)(=O)=O	none
COc1ccccc1OCCNC(=O)Nc1cc(F)c(F)cc1Cl	BoNT F protease inconclusive, Anthrax LF prot 31 | BoNTA LC inh 1 inactive | BoNT-F LC CP1 inactive | Anthrax LF CP1 inactive
Cc1ccc(C(CC(=O)N2CCCCC2)c2ccccc2)c(O)c1C (stereo not given)	BoNT F protease 128, Anthrax LF prot 69 | BoNTA LC inh 1 inactive | BoNT-F LC CP1 inactive | Anthrax LF CP1 inactive
CCCCC(=O)NC(c1ccc([N+](=O)[O-])cc1)c1c(O)ccc2ccccc12 (stereo not given)	none
CCOC(=O)N1CCN(S(=O)(=O)c2ccc(C)cc2)C1c1ccc(OC)cc1 (stereo not given)	none
Cc1ccc(O)c(NC(=O)c2cc(C)no2)c1	none
Cc1cc(C)nc(NNS(=O)(=O)c2c(F)cc(F)cc2Br)n1	none
Cc1cc(Nc2cccc(F)c2)nc(N2CCOCC2)n1	BoNT F protease 42 | BoNTA LC inh 1 inactive | BoNT-F LC CP1 inactive | Anthrax LF CP1 inactive
COc1ccc(C(=O)N2CCN(Cc3ccc(OC)c(OC)c3)CC2)cc1	BoNT F protease 44 | BoNTA LC inh 1 inactive | BoNT-F LC CP1 inactive | Anthrax LF CP1 inactive

From PubChem
